According to PMC6212833:
Hit rate of the full screen: of about 2,000 compounds, about 15 (0.8%) showed an effect of 50% or more. Only a selection was taken, and strong results are over-represented in it overall. *1 amine or outer side, *2 acyl side, *3 side chain or, on linkers, in order; H or OH if unused. Where a SMILES comes first, the peptide text is derived from it. Bridges are numbered along the chain shown (N, C = ends). X1 = O=C(CCC[*:2])[*:1]

tested on: Balamuthia mandrillaris (ATCC PRA-291) trophozoites, axenic culture; assay: primary screen, percent inhibition; higher = more effect of the substance; details: 20 µM;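 also: 0% = vehicle wells and 100% = lysate wells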
Protocol: Screening of a clinically approved library of compounds, compiled by the Small Molecule Discovery Center (SMDC) at the UCSF, was completed at 20 µM in 0.2% DMSO. All 2,177 drugs in the library were stored as 10 mM stocks dissolved in 100% DMSO (Sigma-Aldrich) at −20°C. B. mandrillaris amoebae were resuspended in axenic medium and distributed into opaque 384-well plates (Corning) at a density of 3,000 amoebae per well using a BioMek NX liquid handler. Negative-control wells were treated with vehicle only (0.2% DMSO in axenic medium), and positive-control wells simulating total destruction of amoebae were seeded with amoeba lysate generated by 3 consecutive freeze-thaw cycles. Following 72 h of incubation, 30 µl of CellTiter Glo reagent (CTG; Promega) was added to each well. The luminescence was measured with a Promega GloMax-Multi+ plate reader at 2, 4, and 8 h after CTG addition. […] The B-score, representing a plate-based statistical approach for correcting row, column, and edge effects, was also calculated for each compound in the library (75).

Structure (SMILES) | % Inhibition [%]
Cc1ccc(-c2cc(C(F)(F)F)nn2-c2ccc(S(N)(=O)=O)cc2)cc1 | 20.5
CCOC(=O)c1ncn2c1CN(C)C(=O)c1cc(F)ccc1-2 | 7.85
O=C(O)[C@H](CC(=O)N1C[C@H]2CCCC[C@H]2C1)Cc1ccccc1 | 22.1
CC[C@@]1(O)C(=O)OCc2c1cc1n(c2=O)Cc2cc3c([N+](=O)[O-])cccc3nc2-1 | -33
O=C(O)CCCCC(=O)O | 25.4
O=C1NCCN1CCN1CCC(c2cn(-c3ccc(F)cc3)c3ccc(Cl)cc23)CC1 | 23.8
CO/N=C(\C(=O)NC1C(=O)N2C(C(=O)OCOC(=O)C(C)(C)C)=C(/C=C\c3scnc3C)CSC12)c1csc(N)n1 (stereo not shown) | -4.68
C1CCN2C[C@@H]3C[C@H](CN4CCCC[C@@H]34)[C@H]2C1 | -35.5
NC(=O)C1(N2CCCCC2)CCN(CCCC(=O)c2ccc(F)cc2)CC1 | 18.8
CC(=O)[C@@]1(O)CC[C@H]2[C@@H]3C[C@H](C)C4=CC(=O)C=C[C@]4(C)[C@@]3(F)[C@@H](O)C[C@@]21C | 10.1
CCC(=O)NCC[C@@H]1CCc2ccc3c(c21)CCO3 | 16.9
N=C(N)NCC1COC2(CCCCC2)O1 (stereo not shown) | 21.2
COC1O[C@@H]2O[C@@]3(C)CC[C@H]4[C@H](C)CC[C@@H]([C@H]1C)[C@@]24OO3 (stereo partly shown) | -11.8
CC[C@H]1OC(=O)[C@H](C)[C@@H](O[C@H]2C[C@@](C)(OC)[C@@H](O)[C@H](C)O2)[C@H](C)[C@@H](O[C@@H]2O[C@H](C)C[C@H](N(C)C)[C@H]2O)[C@](C)(O)C[C@@H](C)C(=O)[C@H](C)[C@@H](O)[C@]1(C)O [129937-L7] | 19.9
CN(C)c1ccc2nc3ccc(=[N+](C)C)cc-3sc2c1 | 35.9
CCN(CC)CCNc1ccc(CO)c2sc3ccccc3c(=O)c12 | 0.0147
CN(C)CCC[C@@]1(c2ccc(F)cc2)OCc2cc(C#N)ccc21 [131042-L5] | 29.1
O=S(=O)(O)CCSSCCS(=O)(=O)O | 37.4
Clc1ccc(C(Cn2ccnc2)OCc2ccsc2Cl)c(Cl)c1 (stereo not shown) [735884-L3] | 5.23
CC(C)(C)NC[C@H](O)COc1nsnc1N1CCOCC1 | -3.01
CNCCC[C@]12CC[C@H](c3ccccc31)c1ccccc12 | 23.8
C[C@@H]1CC[C@H]2[C@@H](C)C(=O)O[C@@H]3O[C@@]4(C)CC[C@@H]1[C@]32OO4 | 54.5
C[N+](C)(C)CCCCCC[N+](C)(C)C | 26
OC[C@H]1O[C@H](O[C@H]2[C@H](O)[C@@H](O)[C@H](O)O[C@@H]2CO)[C@H](O)[C@@H](O)[C@@H]1O | 17.5
C[N+](C)(C)CCCCCCCCCC[N+](C)(C)C | 25.7
Nc1nc(O)ncc1F | 15.6

Structure (SMILES) | % Inhibition [%]
O=C(O)c1ccccc1-c1c2cc(I)c(=O)c(I)c-2oc2c(I)c(O)c(I)cc12 | 66.4
COCCCOc1cc(C[C@@H](C[C@H](N)[C@@H](O)C[C@H](C(=O)NCC(C)(C)C(N)=O)C(C)C)C(C)C)ccc1OC | -4.92
O=C(O)CCCc1ccc(N(CCCl)CCCl)cc1 | -32.3
COc1ccc2c(c1)N(C[C@H](C)CN(C)C)c1ccccc1S2 | 2.52
C=CC[C@]1(O)CC[C@H]2[C@@H]3CCC4=CCCC[C@@H]4[C@H]3CC[C@@]21C | 5.59
CN/C(=C\[N+](=O)[O-])NCCSCc1ccc(CN(C)C)o1 | 68.1
CC[C@H]1OC(=O)[C@H](C)[C@@H](O[C@H]2C[C@@](C)(OC)[C@@H](O)[C@H](C)O2)[C@H](C)[C@@H](O[C@@H]2O[C@H](C)C[C@H](N(C)C)[C@H]2O)[C@](C)(O)C[C@@H](C)CN(C)[C@H](C)[C@@H](O)[C@]1(C)O | 23.9
C[C@]12CCC3c4ccc(OS(=O)(=O)O)cc4CCC3C1CCC2=O (stereo partly shown) | -1.63
C[C@H]1[C@@H](OC(=O)CCC(=O)O)O[C@@H]2O[C@]3(C)CC[C@H]4[C@H](C)CC[C@@H]1[C@@]24OO3 | 52.3
C=Cc1c(C)c2cc3[nH]c(cc4nc(cc5nc(cc1[nH]2)C(C)=C5CCC(=O)O)C(CCC(=O)O)=C4C)c(C)c3C=C | 5.79
C=CCN1CC[C@]23c4c5ccc(O)c4OC2C(=O)CC[C@@]3(O)[C@H]1C5 (stereo partly shown) | 29.3
CCN1CCN(C(=O)N[C@@H](C(=O)N[C@@H]2C(=O)N3C(C(=O)O)=C(CSc4nnnn4C)CS[C@H]23)c2ccc(O)cc2)C(=O)C1=O | 19.8
CC(=O)OCC(=O)[C@@]1(O)CCC2C3CCC4=CC(=O)CC[C@]4(C)C3[C@@H](O)C[C@@]21C (stereo partly shown) | 33.3
CCCCC[C@H](O)/C=C/[C@H]1[C@H](O)CC(=O)[C@@H]1CCCCCCC(=O)O [285959-L6] | -5.58
Cc1nccn1CC1CCc2c(c3ccccc3n2C)C1=O (stereo not shown) | 16.2
CCCc1nc(C(C)(C)O)c(C(=O)O)n1Cc1ccc(-c2ccccc2-c2nn[nH]n2)cc1 | 21.5
C[C@@H]1CC[C@H]2[C@@H](C)C(O)O[C@@H]3O[C@@]4(C)CC[C@@H]1[C@]32OO4 (stereo partly shown) | 56.5
Cc1cnc(C(=O)O)c[n+]1[O-] | 0.14
CC(=O)OCC(=O)[C@@]12OC(C)(C)O[C@@H]1C[C@H]1[C@@H]3C[C@H](F)C4=CC(=O)C=C[C@]4(C)[C@@]3(F)[C@@H](O)C[C@@]12C | 11.4
CC(=O)OCC(COC(C)=O)OC(C)=O | -1.82
CC[C@@H](C(N)=O)N1CCCC1=O | 13.9
OC[C@H]1O[C@@](CO)(OC[C@@]2(O)O[C@H](CO)[C@@H](O)[C@@H]2O)[C@@H](O)[C@@H]1O | 26.1
CCN(CC)C(C)CN1c2ccccc2Sc2ccccc21 (stereo not shown) | 8.27
Nc1ccc(S(=O)(=O)O)cc1 | 31.3
C[N+](C)(C)CCOC(N)=O | -7.4
C[C@]12C=CC(=O)C=C1CCC1C2[C@@H](O)C[C@@]2(C)C1CC[C@]2(O)C(=O)COP(=O)(O)O (stereo partly shown) | 5.73

Structure (SMILES) | % Inhibition [%]
CC(=O)/N=c1\sc(S(N)(=O)=O)nn1C | 11.1
c1ccc(-c2ccc(C(c3ccccc3)n3ccnc3)cc2)cc1 (stereo not shown) | 2.05
CN(C)c1ccc(C(=C2C=CC(=[N+](C)C)C=C2)c2ccc(N(C)C)cc2)cc1 | 61.7
Cc1nnc2n1-c1ccc(Cl)cc1C(c1ccccc1)=NC2 | -8.66
CCN(CC)C(=O)C1(c2ccccc2)CC1CN (stereo not shown) | 21.4
CN1C(C(=O)Nc2ccccn2)=C(O)c2ccccc2S1(=O)=O | 6.97
CC[C@H](C)[C@@H]1NC(=O)[C@H](Cc2ccc(OC)cc2)NC(=O)CCCSC[C@@H](C(=O)N2CCC[C@H]2C(=O)N[C@@H](CC(C)C)C(=O)NCC(N)=O)NC(=O)[C@H](CC(N)=O)NC(=O)[C@H](CCC(N)=O)NC1=O (Y(Me)IQNCPLG-NH2; linker N-5 via X1) | 9.07
CN1CCc2c(c3ccccc3n2Cc2ccccc2)C1 | 34.1
CC(=O)Nc1c(I)c(C(=O)N[C@H]2C(O)O[C@H](CO)[C@@H](O)[C@@H]2O)c(I)c(N(C)C(C)=O)c1I (stereo partly shown) | 8.04
CC(=O)Nc1ccc(C(=O)O)cc1 | -20
O=C(O)c1cccnc1Nc1cccc(C(F)(F)F)c1 | 25.3
CCCCCCCCCCCCCCCC[N+](C)(C)C | 56.1
CO/N=C(/C(=O)NC1C(=O)N2C(C(=O)O)=C(C[N+]3(C)CCCC3)CSC12)c1csc(N)n1 (stereo not shown) | 21.4
C[C@H]1[C@H](OC(=O)CCC(=O)O)O[C@@H]2O[C@@]3(C)CC[C@H]4[C@H](C)CC[C@@H]1[C@@]24OO3 | 56.1
COc1cc2nc(N(C)CCCNC(=O)C3CCCO3)nc(N)c2cc1OC (stereo not shown) | 24.3
C/C=C(/C)C(=O)O[C@@H]1[C@H](OC(C)=O)[C@@]2(CO)C(CC1(C)C)C1=CCC3[C@@]4(C)CC[C@H](O[C@@H]5O[C@H](C(=O)O)[C@@H](O[C@@H]6O[C@H](CO)[C@@H](O)[C@H](O)[C@H]6O)[C@H](O)[C@H]5O[C@@H]5O[C@H](CO)[C@@H](O)[C@H](O)[C@H]5O)[C@](C)(CO)C4CC[C@@]3(C)[C@]1(C)C[C@H]2O (stereo partly shown) | 3.82
COc1ccc(-n2nc(CCC(=O)N(C)O)cc2-c2ccc(Cl)cc2)cc1 | 16
CCCCCCCCCCOc1cc2c(O)c(C(=O)OCC)cnc2cc1OCC | -12.8
C[C@]12CCC3c4ccc(O)cc4CCC3C1CCC2=O (stereo partly shown) | -7.91
Cc1cc(N)c2ccccc2[n+]1CCCCCCCCCC[n+]1c(C)cc(N)c2ccccc21 | 69
Cc1oncc1C(=O)Nc1ccc(C(F)(F)F)cc1 | 15
COc1cc(N)c(Cl)cc1C(=O)N[C@H]1CCN(CCCOc2ccc(F)cc2)C[C@H]1OC | 9.62
CC(=O)OCC(=O)[C@@]1(O)CC[C@H]2[C@@H]3CCC4=CC(=O)CC[C@]4(C)[C@@]3(F)[C@@H](O)C[C@@]21C | 17.7
C1N2CN3CN1CN(C2)C3 | 25.9
